Results reported in the OligoGym collection.

Target: MEX3D
Test: pooled miR-30 sensor sort-seq; sequence = guide strand
Conditions: shRNA
Further: reference of the scale not given here.

**Q.** TTGACGCTTTTCTTGCGGCTGC was tested. Which sensor-assay potency score (higher = more potent) did it give?
**A.** -0.68

**Q.** Which sensor-assay potency score (higher = more potent) does the source give for TTGATCTTGCAGCCCTGGCGAC here?
**A.** -1.24

**Q.** With TTGACCGTGGAGCAGCCGCTGA as the sequence, how does the sensor-assay potency score (higher = more potent) read?
**A.** -1.71

**Q.** How did the sensor-assay potency score (higher = more potent) turn out when TTGGCGTGGAAGTCGCTGTCGG was run?
**A.** -0.234

**Q.** Which sensor-assay potency score (higher = more potent) does the source give for TGATGTAGGTGTTTGTCTTGGC here?
**A.** 0.554

**Q.** Which sensor-assay potency score (higher = more potent) does the source give for TAGGTGTGCGTCCGCTGCTGGA here?
**A.** -1.39

**Q.** TAGGTGTTTGTCTTGGCCCGCA was tested. Which sensor-assay potency score (higher = more potent) did it give?
**A.** 0.155

**Q.** Which sensor-assay potency score (higher = more potent) does the source give for AGGAAGTCGAAGTCGAAGCCGA here?
**A.** -1.39

**Q.** For TTGATGTAGGTGTTTGTCTTGG, which sensor-assay potency score (higher = more potent) is on record?
**A.** -0.318

**Q.** TTGCCGGAGCCGCTGTAGGGGC was tested. Which sensor-assay potency score (higher = more potent) did it give?
**A.** -1.61

**Q.** AAGTCGAAGCCGAAGTCGCAGT was tested. Which sensor-assay potency score (higher = more potent) did it give?
**A.** -0.692

**Q.** Which sensor-assay potency score (higher = more potent) does the source give for TGGTCGGCCAGCAGCGTCGGGG here?
**A.** -1.69

Target: MFNG
Test: as above
Conditions: shRNA

**Q.** For TCACATAGTTGTCATCGTCCAC, which sensor-assay potency score (higher = more potent) is on record?
**A.** -0.585

**Q.** How did the sensor-assay potency score (higher = more potent) turn out when ATAGTTGTCATCGTCCACATGG was run?
**A.** -0.521

**Q.** With TCGAACTCAGCAGCCATCTTGC as the sequence, how does the sensor-assay potency score (higher = more potent) read?
**A.** -1.05

**Q.** How did the sensor-assay potency score (higher = more potent) turn out when AACTGTACCAGCCTCGTGCGGT was run?
**A.** -0.733

**Q.** Which sensor-assay potency score (higher = more potent) does the source give for TCGGTGAAGACAAATGTCTGTT here?
**A.** -0.485

**Q.** How did the sensor-assay potency score (higher = more potent) turn out when TTGTCATCGTCCACATGGCAGA was run?
**A.** -1.57

**Q.** TTTGTCTGGGCTGTCGGTGAAG was tested. Which sensor-assay potency score (higher = more potent) did it give?
**A.** -0.931

**Q.** For TCTTGCAGGACAGAGCTGGGTG, which sensor-assay potency score (higher = more potent) is on record?
**A.** -0.336
